# Source: PubChem BioAssay (Tox21)
# Several values for one entry are separate records, joined by “and”; a condition that tells them apart may be missing. Identical values can stand only once. Where a structure was tested more than once in an assay, its records may differ in their call. Activity calls are given as the source filed them. Calls come from the whole dose curve.
# Experiment: qHTS assay to identify small molecule agonists of the estrogen related receptor (ERR) signaling pathway from Tox21 library (AID 1224849); note: nearly all actives have a fitted effect of over 15% in size
# Details: ERR reporter cell line, ONE-Glo luciferase, 18 h; at 42.5 µM (top of the series)
# Text: National Center for Advancing Translational Sciences [NCATS]
# NIH Chemical Genomics Center [NCGC]
# U.S. Environmental Protection Agency [EPA]
# National Institutes of Environmental Health Sciences [NIEHS]
# National Toxicology Program [NTP]
# Estrogen related receptors (ERRs), the first orphan nuclear receptors discovered, play an important role in the control of cellular energy metabolism. ERRs are required for high-energy production in response to the environmental challenges. ERR-alpha was also identified as an adverse marker for breast cancer progression; ERR-alpha-positive tumors have a poor prognosis. To screen and to identify environmental compounds that perturb the ERR signaling pathways could provide valuable information for potential therapeutic or preventive measures in the treatment of metabolic disease. For identifying ERR agonists, ERR cell line (provided by NTP) has been used to screen Tox21 10K library.
# The ERR cells were dispensed at 2,000 cells/5 ul/well in 1536-well white plates using a Multidrop dispenser. After the assay plates were incubated at a 37 C/5% CO2 incubator for 6 hours, 23 nL of compounds dissolved in DMSO, positive and negative controls or DMSO only was transferred to the assay plate by a pin tool. The plates were incubated at 37 C for 18 hours. 4 ul/well of One-Glo reagent was added into the assay plates using a Flying Reagent Dispenser. After 30-minute incubation at room temperature, the luminescence intensity in the plates was measured using a ViewLux plate reader.
# % is set by controls: 0 for no effect and ±100 for the full control effect.
row,SMILES,"activity change, positive = activation"
1,O=C(c1cc(O)c(O)c(O)c1)c1ccc(O)c(O)c1O,-6.33% (inactive)
2,O=C1O[C@H](CO)[C@@H](O)[C@H](O)[C@H]1O,3.62% (inactive)
3,Cn1c([N+](=O)[O-])cnc1COC(N)=O,3.23% (inactive)
4,C[C@@H](O)[C@H]1C(=O)N2C(C(=O)O)=C(S[C@@H]3CN[C@H](C(=O)N(C)C)C3)[C@H](C)[C@H]12,6.5% (inactive) and 3.13% (inactive)
5,Nc1cc(-c2ccncc2)c[nH]c1=O,-5.23% (inactive)
6,CCOC(=O)[C@H](CCc1ccccc1)N[C@@H](C)C(=O)N1Cc2ccccc2C[C@H]1C(=O)O,-3.47% (inactive)
7,CC1(C)O[C@@H]2C[C@H]3[C@@H]4C[C@H](F)C5=CC(=O)CC[C@]5(C)[C@H]4[C@@H](O)C[C@]3(C)[C@]2(C(=O)CO)O1,-3.03% (inactive)
8,CC1Cc2ccccc2N1NC(=O)c1ccc(Cl)c(S(N)(=O)=O)c1 (stereo not given),-17.1% (inactive)
9,O=S(=O)(O)CCS,-0.0445% (inactive)
10,CC#C[C@]1(O)CC[C@H]2[C@@H]3CCC4=CC(=O)CCC4=C3[C@@H](c3ccc(N(C)C)cc3)C[C@@]21C,-53.3% (inactive)
11,Cc1cc(O)c2c(c1)C(=O)c1cc(O)cc(O)c1C2=O,-4% (inactive)

# Same assay, conditions: ERR reporter cell line, ONE-Glo luciferase, 18 h; at 92.4 µM (top of the series)
row,SMILES,"activity change, positive = activation"
1,NC(=O)/N=N/C(N)=O,0.308% (inactive) and 1.1% (inactive)
2,ClC1=C(Cl)C(Cl)(Cl)C(Cl)=C1Cl,5.38% (inactive) and 4.2% (inactive)
3,CCCCCCOC(C)=O,8.85% (inactive) and -7.41% (inactive)
4,O=C(c1cc(O)c(O)c(O)c1)c1ccc(O)c(O)c1O,-10.5% (inactive) and -15.9% (inactive)
5,O=C1O[C@H](CO)[C@@H](O)[C@H](O)[C@H]1O,-0.676% (inactive)
6,O=[N+]([O-])C(CO)(CO)CO,10.1% (inactive) and 10.2% (inactive)
7,Cn1c([N+](=O)[O-])cnc1COC(N)=O,6.73% (inactive)
8,CCCCNC(N)=O,7.41% (inactive) and 4.54% (inactive)
9,Nc1cc(-c2ccncc2)c[nH]c1=O,-0.579% (inactive)
10,CCOC(=O)[C@H](CCc1ccccc1)N[C@@H](C)C(=O)N1Cc2ccccc2C[C@H]1C(=O)O,-6.49% (inactive)
11,O=C(Cl)c1c(Cl)c(Cl)c(C(=O)Cl)c(Cl)c1Cl,2.78% (inactive) and 1.3% (inactive)
12,c1ccc2ccccc2c1,7.43% (inactive) and 7.09% (inactive)
13,CC1(C)O[C@@H]2C[C@H]3[C@@H]4C[C@H](F)C5=CC(=O)CC[C@]5(C)[C@H]4[C@@H](O)C[C@]3(C)[C@]2(C(=O)CO)O1,-6.71% (inactive)
14,CCCCC(CC)COC(=O)/C=C\C(=O)OCC(CC)CCCC (stereo not given),-6.56% (inactive) and 3.66% (inactive)
15,CC1Cc2ccccc2N1NC(=O)c1ccc(Cl)c(S(N)(=O)=O)c1 (stereo not given),-13.4% (inactive)
16,O=S(=O)(O)CCS,-7.56% (inactive)
17,CC#C[C@]1(O)CC[C@H]2[C@@H]3CCC4=CC(=O)CCC4=C3[C@@H](c3ccc(N(C)C)cc3)C[C@@]21C,-62.2% (inactive)
18,Oc1c(Cl)cc(Cl)c(Cl)c1Cl,-46.5% (inactive) and -37.8% (inactive)
19,O=C1CCCCC1,-2.85% (inactive) and -5.66% (inactive)
20,Clc1cc(Cl)c(Cl)cc1Cl,6.69% (inactive) and 12.5% (inactive)
21,CCCCCCCCCCCCOCC1CO1 (stereo not given),-2.77% (inactive) and -4.37% (inactive)
22,CCOC(=O)/C=C\C(=O)OCC,1.73% (inactive) and 0.529% (active)
23,Cc1cc(O)c2c(c1)C(=O)c1cc(O)cc(O)c1C2=O,-40.4% (inactive)
24,C=C1C2CCC(C2)C1(C)C (stereo not given),0.557% (inactive) and 4.73% (inactive)
25,Cc1cc(=O)[nH]c(C(C)C)n1,2.86% (inactive) and -3.8% (inactive)
26,C=C(C)C(=O)OCCCCCCCCCCCC,5.32% (inactive) and 1.41% (inactive)
27,OC[C@@H](O)[C@@H](O)[C@H](O)[C@@H](O)CO,3.67% (inactive) and 4.92% (inactive)
28,O=C(O)c1cc(-c2ccccc2)nc2ccccc12,1.96% (active)
29,CCCCC(CC)C(=O)OCCOCCOCCOC(=O)C(CC)CCCC (stereo not given),-11.1% (inactive) and 0.258% (inactive)
